Compound activity: PubChem, National Center for Advancing Translational Sciences (NCATS)
A selection: hits, their analogues and other compounds. The true share with any hit is near 10%.
Sfp inh = Sfp phosphopantetheinyl transferase inhibition. Biochemical Sfp PPTase activity, qHTS. Potency, µM, inactives show largest response in the series, negative = inhibition, actives largely listed as inhibitors. 3.5% of 310,000 active;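 note: the enzyme is Sfp with the accession as filed and its product quenches rhodamine fluorescence; potency is the fitted concentration of half-maximal effect; 0% = enzyme reaction without inhibitor and -100% = no enzyme wells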
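Fluorescence-quenching assay with 15 nM Sfp, 5 uM rhodamine-CoA and 12.5 uM BHQ-2-labelled ybbR peptide in pH 7.6 Hepes/MgCl2 buffer. Enzyme was pre-incubated with compound for 15 min at room temperature. Rate was taken from the 30-min fluorescence change (525/598 nm).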
CCT modulator = modulators of cytosolic chaperonin (CCT/TRiC) activity. 0.3% of 360,000 active. purified chaperonin ATPase assay, HTRF ADP detection, 30 min. activity change, % (concentration not given with the values), hits read low; in the data active = activity change below about -30%
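Nucleotide hydrolysis assay: TRiC at 20–40 nM final (set by batch activity) with 10 uM ATP, 30 min at 37 °C, in presence of 76 uM compound. Detection by competitive ADP HTRF, 30 min ambient.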
PLK1 PBD inh = inhibitors of human PLK1 polo-box domain binding | AID 720504 | Potency, µM, without a hit: max response, negative = inhibition, most hits filed as inhibitors | P53350 | 2.8% of 360,000 active | Plk1 PBD binding of FITC phosphopeptide, fluorescence polarization; note: potency is the fitted concentration of half-maximal effect; series mostly up to about 57 µM; nearly all actives have a fitted effect of over 65% in size
G9a block = blocks human histone lysine methyltransferase G9a | Q96KQ7 | G9a H3K9 monomethylation, AlphaScreen, 2 h | Potency, µM (series often up to 102 µM), for inactives: top-dose activity, negative = inhibition, most hits filed as inhibitors | 8.8% of 350,000 active | AID 504332; note: potency is the fitted concentration of half-maximal effect; nearly all actives have a fitted effect of over 75% in size
Target sequence (Q96KQ7 913-1193 limits assumed): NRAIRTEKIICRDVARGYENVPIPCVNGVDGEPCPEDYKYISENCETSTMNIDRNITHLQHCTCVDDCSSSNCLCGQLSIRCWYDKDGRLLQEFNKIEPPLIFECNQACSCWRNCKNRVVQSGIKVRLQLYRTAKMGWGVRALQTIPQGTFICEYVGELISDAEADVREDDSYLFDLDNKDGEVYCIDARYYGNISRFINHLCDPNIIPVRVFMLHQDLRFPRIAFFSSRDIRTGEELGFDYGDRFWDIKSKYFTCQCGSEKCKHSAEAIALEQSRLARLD
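AlphaScreen read-out: biotin-H3K9 peptide (500 nM) methylation by 20 nM enzyme with 20 uM SAM, 2 h at room temperature after 15 min compound preincubation; anti-monomethyl H3K9 antibody plus donor/acceptor beads, 10 min dark.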
VDR inh = inhibitors of human vitamin D receptor; P11473; VDR-SRC2-3 peptide fluorescence polarization, 2 h; Potency, µM, inactives show max response, negative = inhibition, actives largely listed as inhibitors; 0.93% of 400,000 active; note: potency is the fitted concentration of half-maximal effect
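VDR–SRC2-3 interaction, FP format. Cmpds 23 nl via pintool, brief spin, 2 h ambient incubation.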
Mm-Cpn inhibitor = inhibitors of Methanococcus maripaludis chaperonin TRiC (MmCpn); purified Mm-Cpn ATPase, ADP Transcreener TR-FRET; Potency, µM (series often up to 76.9 µM), for the others: top-dose activity, negative = inhibition, most hits filed as inhibitors; 0.031% of 330,000 active; AID 504842; note: potency is the fitted concentration of half-maximal effect; nearly all actives have a fitted effect of over 80% in size
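ATPase read-out: TR-FRET ADP immunoassay (anti-ADP Eu cryptate vs ADP-d2), ex 320 nm, em 590/665 nm; signal drops as ADP forms. Enzyme 25 nM, ATP 10 uM, 30 min at 37°C after 10 min compound preincubation.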
* = called active by the depositor; [ ] = remark or other dose. Unless noted, calls come from the whole dose curve; as a rule, active = well fitted curve in the direction sought with a large enough effect; inconclusive = small, poorly fitted or top-dose-only effect, or another doubt; inactive = no such curve, though single readings can be large; an effect the other way counts as inactive or inconclusive. Unless noted, % is set by controls: 0 for no effect and ±100 for the full control effect.

For CCCOc1ccc(C2C(=O)N(C3CCC(C)CC3)CC(=O)N2CCc2ccccc2)cc1OC (configuration not stated) the results were G9a block 1%[59 µM] and VDR inh 10%.
`C[C@]12CC[C@@H]3c4ccc(O)cc4CC[C@H]3[C@@H]1CC[C@H]2O` gave Sfp inh 10%, G9a block inconclusive and VDR inh 8%.
For S=C(NC1CCCCC1)N1CCC([C@H]2C=NC=N2)CC1 the results were Sfp inh 8%, G9a block 19%[21.5 µM] and VDR inh 0%.
For CC1(C)CC2CC(C)(CN2CC(O)c2ccccc2)C1 (configuration not stated) the results were Sfp inh -13%, CCT modulator 0, PLK1 PBD inh -11%, G9a block 22µM*, VDR inh 2% and Mm-Cpn inhibitor -1%.
For Cc1ccc(NC2c3ncccc3C(=O)N2Cc2ccco2)c(C)c1 (configuration not stated) the results were Sfp inh 3%, CCT modulator -5, PLK1 PBD inh -9%, G9a block 45µM*, VDR inh -8% and Mm-Cpn inhibitor 1%.
`CCN(CC)S(=O)(=O)c1ccc(N2CCc3ccccc3C2)nc1` gave Sfp inh -9%, CCT modulator -1, PLK1 PBD inh -29%, G9a block 40µM*, VDR inh -27% and Mm-Cpn inhibitor inconclusive.
For CCOC(=O)c1c(NC(C)=O)c2c3c(sc2n1Cc1nc(-c2cccc(C)c2)oc1C)CCCC3 the results were G9a block 1%[59 µM] and VDR inh -10%.
For CSCC(=O)Nc1cc(C)on1 the results were Sfp inh 4%, CCT modulator 2, PLK1 PBD inh -2%, G9a block 11%[59 µM], VDR inh 1% and Mm-Cpn inhibitor -1%.
`CC(C)C(C(=O)Nc1nccs1)N1C(=O)c2ccccc2C1=O` (configuration not stated) gave Sfp inh 8%, CCT modulator 3, PLK1 PBD inh 21µM*, G9a block 4%, VDR inh -5% and Mm-Cpn inhibitor 1%.
Cc1nn(Cc2ccccc2)c2c1C(c1cccnc1)C(C#N)=C(N)O2 (configuration not stated) was read as Sfp inh -5%, CCT modulator 1, PLK1 PBD inh inconclusive, G9a block 50µM*, VDR inh -22% and Mm-Cpn inhibitor 0%.
For CCC1CSC(Nc2ccc(C(=O)/C=C/c3cccc(C)c3)cc2)=N1 (configuration not stated) the results were Sfp inh -1%, CCT modulator 2, PLK1 PBD inh -8%, G9a block 2.8µM*, VDR inh 0% and Mm-Cpn inhibitor -4%.
For Cc1ccc(NC(=O)C(=O)NCC(c2ccc3c(c2)OCO3)N2CCN(C)CC2)cc1C (configuration not stated) the results were G9a block 3%[59 µM] and VDR inh -7%.
Screening CC(C)Oc1ccc(CNC(=O)c2ccc3c(c2)nc2n3CCCCC2)cc1 returned G9a block 66%[59 µM] and VDR inh 12%.
For Cc1[nH]c2ccc(C(=O)NC3CCC(C)CC3)cc2c1C (configuration not stated) the results were Sfp inh 12%, CCT modulator -62*, PLK1 PBD inh 2%, G9a block -3%, VDR inh -21% and Mm-Cpn inhibitor -8%.
For CN(CC(=O)Nc1ccccc1C(F)(F)F)Cc1c(O)ccc2ccccc12 the results were Sfp inh -6%, CCT modulator 0, PLK1 PBD inh 12µM*, G9a block 7.9µM*, VDR inh inconclusive and Mm-Cpn inhibitor 0%.
Cc1cc(-n2nc3ccccc3n2)c(O)c([N+](=O)[O-])c1 was read as Sfp inh -9%, CCT modulator 0, PLK1 PBD inh -17%, G9a block 79µM*, VDR inh 5% and Mm-Cpn inhibitor 0%.
COc1ccc(Oc2nc3c(c(=O)n(C)c(=O)n3C)n2Cc2ccccc2)cc1 was read as Sfp inh 6%, CCT modulator 0, PLK1 PBD inh 27µM*, G9a block 13%, VDR inh -17% and Mm-Cpn inhibitor 2%.
Screening COc1ccccc1C(c1nnnn1Cc1ccccc1)N1CCN(C2CCCC2)CC1 (configuration not stated) returned Sfp inh 10%, CCT modulator 1, PLK1 PBD inh 30µM*, G9a block inconclusive, VDR inh -14% and Mm-Cpn inhibitor -1%.
For c1ccc(-c2nnc(SCc3ccncc3)o2)cc1 the results were CCT modulator -3 and PLK1 PBD inh -14%.
For CCN(C(=O)CSc1ncccn1)c1c(N)n(Cc2ccccc2)c(=O)[nH]c1=O the results were CCT modulator 1, PLK1 PBD inh -9%, G9a block 50µM*, VDR inh -5% and Mm-Cpn inhibitor 3%.
`CN1CCN(Cc2nc3ccccc3c(=O)n2Cc2nc(-c3ccccc3F)cs2)CC1` gave Sfp inh inconclusive, CCT modulator -4, PLK1 PBD inh inconclusive, G9a block 35µM*, VDR inh -20% and Mm-Cpn inhibitor -3%.
`C=Cc1ccc(Cn2c(=O)n(-c3cccc(Cl)c3)c(=O)c3c4c(sc32)CN(C(C)=O)CC4)cc1` gave G9a block inconclusive and VDR inh 4%.
Screening c1cncc(Nc2c3ccccc3nc3ccccc23)c1 returned Sfp inh 3%, CCT modulator 0, PLK1 PBD inh 2%, G9a block inconclusive, VDR inh 0% and Mm-Cpn inhibitor -1%.
For CNc1ccnc(-c2ccccc2C)n1 the results were Sfp inh 18%, G9a block 6%[0.501 µM] and VDR inh -18%.
Screening CC(C)Oc1ccc(CNS(=O)(=O)c2cnc(N)nc2)cc1 returned G9a block 12%[59 µM] and VDR inh 3%.
For O=C(c1ccc(Cl)cc1[N+](=O)[O-])N(Cc1ccccc1)Cc1ccccc1 the results were Sfp inh 5%, G9a block 79µM* and Mm-Cpn inhibitor 0%.
`Fc1cccc(-c2n[nH]c(=S)n2-c2ccccc2)c1` gave Sfp inh 14%, CCT modulator -2, PLK1 PBD inh -14%, G9a block 20%[0.501 µM], VDR inh -4% and Mm-Cpn inhibitor -29%.
`Nc1cc(Cl)ccc1N1CCCC1` gave Sfp inh -6%, CCT modulator 0, PLK1 PBD inh -15%, G9a block 14µM*, VDR inh -27% and Mm-Cpn inhibitor 4%.
For Cc1ccnc(NC(c2cccc(O)c2)c2ccc3ccc(C)nc3c2O)c1 (configuration not stated) the results were G9a block 11µM* and VDR inh inconclusive.
`N#Cc1c(NCCN)nc(NCc2ccccc2)c2c1CCN(Cc1ccccc1)C2` gave Sfp inh -29%, CCT modulator -2, PLK1 PBD inh -16%, G9a block 45µM*, VDR inh 12% and Mm-Cpn inhibitor -1%.
